The sample as a whole holds a higher share of hits than the screen did.
Anaer choline gr: blocks anaerobic gram-negative growth on choline. Gram-negative bacterium anaerobic choline minimal medium, absorbance growth; active compounds read low. calls only. hit rate 0.2% among 55,000. AID 1963822; call rule not given here
The depositor's hits bear a star; i = inactive; + = active, no number.

SMILES	Anaer choline gr
CCCCCCCCCCCCCCCCOC[C@H](COP(=O)([O-])OCC[N+](C)(C)C)OC(C)=O	i
CCOc1ccc(NC(=O)N2CCC3(C2)C(=O)N(C)c2ccc(OC)cc23)cc1 (stereo unspecified)	i
CC1CNCCc2ccc(Cl)cc21 (stereo unspecified)	i
O=C(Nc1nccs1)c1cccn(Cc2ccc(Cl)cc2)c1=O	i
O=C(Cc1ccccc1)N1CCN(Cc2cc(=O)n3nc(-c4ccccc4)sc3n2)CC1	i
Fc1ccc(C(OCCN2CCN(CCCc3ccccc3)CC2)c2ccc(F)cc2)cc1	i
CCCn1c(=O)[nH]c2c(C(=O)N3CCC4(CC3)OCCO4)snc2c1=O	i
O=C1C[C@@H]2OCC=C3CN4CC[C@]56c7ccccc7N1[C@H]5[C@H]2[C@H]3C[C@H]46	+
CCCCCCCCCCCCCCCC(=O)OC[C@H](COP(=O)([O-])OCC[N+](C)(C)C)OC(C)=O	i
CCCCCCCCCCCCCCCCOC[C@@H](COP(=O)([O-])OCC[N+](C)(C)C)OC(C)=O	+

Compound activity (PubChem BioAssay)
